Test results reported in PubChem BioAssay AID463165 (Johns Hopkins Ion Channel Center, 2010).
Screen size: about 310,000 compounds; about 1,400 (0.45%) were called active.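 Rule for the calls: active = B-score, a plate-corrected calcium signal, over three deviations above library mean, with baseline fluorescence within five deviations of library mean; inactive = the rest.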 Many of the other results were omitted from the sample, so actives are more common in it than they were.

What follows are compounds tested against Regulator of G-protein signaling 4 (Homo sapiens) (UniProt P49798) (assay: blockers of RGS4 function in M3R calcium signaling – cell-based, HEK293 M3R inducible RGS4, calcium flux, primary screen (AID 463165;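 note: RGS4 expression induced by doxycycline in cells with stable M3 receptor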;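 for B-score: B-score is computed from the integrated fluorescence ratio over baseline after carbachol; higher B-score means a larger calcium signal and so more RGS4 inhibition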)). Details: Fluo-4 calcium flux, at 10 µM, triggered by carbachol at its EC20; hits give high values.
Sequence of Regulator of G-protein signaling 4 (Homo sapiens) (P49798 whole entry, looked up): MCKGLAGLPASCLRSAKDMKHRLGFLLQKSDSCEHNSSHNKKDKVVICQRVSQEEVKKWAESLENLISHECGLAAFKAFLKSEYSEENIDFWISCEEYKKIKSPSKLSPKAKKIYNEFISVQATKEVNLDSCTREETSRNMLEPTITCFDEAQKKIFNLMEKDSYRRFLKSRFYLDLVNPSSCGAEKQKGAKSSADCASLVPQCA

B-score, active:
CCc1ccc(C2C(C#N)=C(N)N(N3CCOCC3)C3=C2C(=O)CC(C)(C)C3)s1 (centres undefined) 4.85
C#CCOc1ccc(/C=C2/C(=O)NN(c3ccccc3)C2=O)cc1OC 7.25
COc1ccc(/C=C/C(=O)c2ccc(OC)cc2O)cc1 6.02
CCc1ccc2oc(-c3ccc(N)cc3)nc2c1 10.6
CCCCC1S/C(=N/N=C/c2cccs2)NC1=O (centres undefined) 6.28
O=C(/C=C/Sc1ncn[nH]1)c1ccc(Cl)cc1 12
Cc1ccsc1/C=N/n1c(=S)[nH]nc(C)c1=O 5.78
O=C1Nc2ccc(Br)cc2/C1=N/N=C/C1=C(N2CCOCC2)C(=C\c2ccccc2)/CC1 13.1
c1ccc(C[C@H]2CNCCN2CCC23CC4CC(CC(C4)C2)C3)cc1 6.17
O=C1c2ccccc2NC(c2ccc(-c3cccc(Cl)c3)o2)N1O (centres undefined) 8.05
C=CCNc1nc(N)c([N+](=O)[O-])c(NC2CCCCC2)n1 7.68
CC(=O)Nc1ccc(S(=O)(=O)Nc2nc(-c3ccc(C(C)(C)C)cc3)cs2)cc1 5.98
O=C1NC(c2ccc(-c3ccccc3[N+](=O)[O-])o2)C(C(=O)c2ccc(Cl)cc2)C(O)(C(F)(F)F)N1 (centres undefined) 8.35
O=C(/C=C/c1ccc(Cl)c([N+](=O)[O-])c1)c1ccc(O)cc1 6.92
COc1ccc(C(C[N+](=O)[O-])n2nc(C)cc2C)cc1 (centres undefined) 5.35
COC(=O)C1CCN(C(=O)c2cc(=O)[nH]c3ccccc23)CC1 5.3
Cn1c(-c2ccco2)nc2cc3ccccc3cc21 8.29
O=C(O)C(c1ccccc1)N1C(=O)/C(=C\c2ccc(-c3cccc(Cl)c3)o2)SC1=S (centres undefined) 10.3

B-score, inactive:
CN(C)c1ccc(/C=C/C(=O)c2ccc(O)cc2)cc1[N+](=O)[O-]
Clc1ccc(CN2CCN(/N=C/c3cccnc3)CC2)cc1
O=C(c1cccnc1)N(c1cc2sc(=O)oc2c2ccccc12)S(=O)(=O)c1ccccc1
Cc1nccn1CC(=O)N/N=C/c1ccc(O)c(O)c1
O=c1[nH]c(N2CCOCC2)nc2ccccc12
CC(C)c1cc(C(=O)N/N=C/C(Br)=C/c2ccccc2)n[nH]1
COc1ccc(N2CCN(C(=O)COC(=O)c3cccc(S(=O)(=O)Nc4ccccc4OC)c3)CC2)cc1
O=C(CN1C(=O)COc2ccc(Cl)cc21)N1CCOCC1
NC(=O)C1CCN(CC(O)CSc2ccc(F)cc2)CC1 (centres undefined)
Nc1nc(Nc2ccccc2F)nc(NC2CCCCC2)c1[N+](=O)[O-]
Cc1ccccc1CN1CCC(C(=O)Nc2ccc(Oc3cccnc3)cc2)CC1
O=C(CN1C(=O)NC2(CCCCCC2)C1=O)NCc1cccs1
COc1ccc(N2CCN(C(c3cc4ccc(C)cc4[nH]c3=O)c3nnnn3C3CCCC3)CC2)cc1 (centres undefined)
COc1ccc(-c2cc(C(=O)N/N=C/c3cccnc3)c3ccccc3n2)c(OC)c1
COC(=O)/C=C(\Oc1ccccc1)C1(O)CCCCC1
C(=N\N1CCN(c2ccccn2)CC1)/C1=C(N2CCOCC2)C(=C/c2ccccc2)/CC1
C=CCOc1cccc(C2NC(=O)c3ccccc3O2)c1 (centres undefined)
CN(c1ccccc1)S(=O)(=O)c1cc(C(=O)Nc2nc3ccccc3[nH]2)ccc1Cl
Oc1c(Cl)cc(Cl)cc1/C=N/c1ncn[nH]1
Cc1ccc(/C=N/NC(=O)CSc2ccccn2)o1
Cc1nc(-c2ccccc2)sc1C(=O)/C=C/N(C)C
COc1cc(/C=C2/C(=O)NN(c3ccc(F)cc3)C2=O)cc([N+](=O)[O-])c1O
CCCCN1C(=O)C(C)=C(C)C1OCCc1ccc(OC)c(OC)c1 (centres undefined)
C[C@H](NC(=O)c1nc[nH]c1C(=O)NCC(=O)OC(C)(C)C)C(=O)OCc1ccccc1
COc1ccc(C(=O)/C=C/c2ccc(OC3CSC3)cc2)cc1
NC(=O)C1CCCN(CC(=O)N2CCN(c3ccccc3)CC2)C1 (centres undefined)
COc1ccc(C2C(C#N)=C(/N=C/N3CCOCC3)OC3=C2C(=O)CC(C)(C)C3)cc1OC (centres undefined)
Cc1cc(N2CCOCC2)nc(-c2ccc(Br)cc2)n1
CCc1nnc(NS(=O)(=O)c2ccc(NC(=S)NC(=O)/C=C/c3cccs3)cc2)s1
CCOC(=O)C1=C(CN2CCc3ccccc32)NC(=O)NC1c1ccc(Cl)cc1 (centres undefined)
Nc1nc(NCC2CCCO2)nc(Nc2ccccc2F)c1[N+](=O)[O-] (centres undefined)
Cc1csc(NC(=O)C2=COCCO2)n1
O=C1NN(c2ccccc2)C(=O)/C1=C/c1ccc(-c2cccc(C(=O)O)c2)o1
Cc1nc2ccccc2c(=O)n1-c1ccc(NS(=O)(=O)c2ccc(F)cc2F)cc1
Cc1cc(C)c2nc(-c3ccco3)cc(C(=O)O)c2c1
COc1ccc(C)cc1NC(=O)CSc1nnc2ccc(-c3ccccn3)nn12
O=C(N/N=C/c1cc(Cl)cc([N+](=O)[O-])c1O)C(O)(c1ccccc1)c1ccccc1
CC(Oc1ccccc1)C(=O)Nc1c2c(nn1-c1ccccc1)CS(=O)C2 (centres undefined)
CN(CC1CCCN(CCc2cccc(C(F)(F)F)c2)C1)C(=O)c1ccc2nc[nH]c2c1 (centres undefined)
CONc1nc2nonc2nc1NOC
Cc1ccc(N/C=C/C(=O)c2ccccc2)cc1C
CCCCN(CCCC)CC(O)Cn1c2ccccc2c(=O)c2ccccc21 (centres undefined)
Cc1ccc(Nc2nc(N3CCOCC3)nc(N3CCOCC3)n2)cc1Cl
COc1ccccc1-n1c(-c2cc(-c3ccco3)[nH]n2)n[nH]c1=S
Clc1ccc(Nc2ncnc3c2nnn3Cc2ccccc2)cc1
O=C(O)C1C2C=CC(C2)C1C(=O)NCc1ccccc1 (centres undefined)
CCS(=O)(=O)c1cc([N+](=O)[O-])c(Sc2ccccc2N)s1
C=CCSc1nc(N)cc(=O)[nH]1
CCC1(c2ccccc2)NC(=O)N(CC(=O)c2ccc3c(c2)OCO3)C1=O (centres undefined)
CCC(C)c1ccc(O)c(/C=N/O)c1 (centres undefined)
CCCc1nn(C)c2c(=O)[nH]c(-c3cc(S(N)(=O)=O)ccc3OCC)nc12
CC(=O)C1C(c2cccc(Oc3ccccc3)c2)NC(=O)NC1(O)C(F)(F)F (centres undefined)
COc1ccc(C(=O)/C=C/c2cccnc2)c(OC)c1
O=C(Cn1ccc2cc(S(=O)(=O)N3CCCC3)ccc21)NCc1ccccc1
COc1cc(NC(=O)CSC(=S)N2CCCC2)c(OC)cc1Cl
COC(=O)c1sccc1NN1C(=O)c2ccccc2C1=O
CC1=NOC(=O)/C1=C\c1ccccc1
Cc1cc(C)c2[nH]c(=O)c(C(c3nnnn3Cc3ccc4c(c3)OCO4)N3CCCC3)cc2c1 (centres undefined)
O=C(OCc1cc(Cl)ccc1OC(F)F)c1cccnc1
COCCn1c(SCC(=O)c2[nH]c(C)c(C(C)=O)c2C)nc2ccccc2c1=O
CC(C)CN(C(=O)CN1CCN(S(=O)(=O)c2ccccc2)CC1)c1c(N)n(CC(C)C)c(=O)[nH]c1=O
COCCNC(=O)CSc1nc2c(n1-c1ccccc1)CCCC2
CC1CCCCC1NC(=O)c1cc(=O)[nH]c2ccccc12 (centres undefined)
O=C1CCCN1CCCNC(=S)Nc1ccc(F)c(Cl)c1
O=C(CNC(=O)[C@@H]1Cc2ccccc2CN1)NC1CCCCC1
COC(=O)c1cn(CC(=O)NCc2cccs2)c2ccccc12
Cc1cccc(OCCCC(=O)Nc2ccc(S(=O)(=O)N3CCCC3)cc2)c1
C/C(=N\NC(=O)CSc1nc2ccccc2c(=O)n1-c1ccccc1C)c1cccs1
Nc1c(-c2ccc(F)cc2)cnn1C1CCS(=O)(=O)C1 (centres undefined)
CCCN(CCc1ccccc1)C1CCc2c(O)cccc2C1 (centres undefined)
Cc1cccc(C)c1-n1c(C)cc(/C=C2\C(=O)NN(c3ccccc3)C2=O)c1C
